In experiment [1] the target is Albumin (Bos taurus) (UniProt P02769). In words: compounds binding labelled BSA control protein – biochemical, small-molecule microarray, Alexa647 label, 635/667 nm fluorescence, artefact control for SMM control protein annotation, profiling panel (AID 1118).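 Note: score merges 667 nm emission intensity and signal-to-noise per printed compound spot.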 The note with it: BSA-A647 binding, fluorescence 635 nm, higher = more signal.
The nature of experiment [2]: probe aXIP binding to arrayed compounds – biochemical, NeuroSMM set, 635/667 nm fluorescence, primary screen (AID 1119).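 Note: probe is the protein aXip251-270 applied at 1 µg/mL to compound-printed slides; binding of probe to printed compounds measured as 667 nm fluorescence plus signal to noise.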 The note with it: small-molecule microarray, higher = more signal, called active from +8 up or from −8 down.
A short description of experiment [3]: probe aNOTCH3 binding on compound microarray – biochemical, small-molecule microarray, 635/667 nm fluorescence, primary screen (AID 1120).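 Note: probe is a biotin-tagged antibody raised against NOTCH3 rather than NOTCH3 protein; score merges spot fluorescence near 667 nm with spot signal to noise.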 The settings on record: higher = more signal.
A short description of experiment [4]: probe aNOTCH2 binding on compound microarray – biochemical, small-molecule microarray, 635/667 nm fluorescence, primary screen (AID 1121).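 Note: score merges feature fluorescence read at 667 nm with its signal to noise.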 The settings on record: higher = more signal.
Experiment [5] has as its target Carbonic anhydrase 2 (Homo sapiens) (UniProt P00918). In words: compounds binding carbonic anhydrase 2 – biochemical, small-molecule microarray, Alexa647-labelled CAII, profiling panel (AID 1122). The note with it: CAII-A647 binding fluorescence, higher = more signal.
The nature of experiment [6]: COS7 lysate on small-molecule microarray, probe aHis, 635 nm (AID 1123).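 Note: z-score combines 667nm fluorescence intensity with signal-to-noise per printed compound spot.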 The note with it: COS7 cell lysate, fluorescence, higher = more signal.
Experiment [7] is described as follows: probe aLAP1 signal on lysate-treated microarray – cell lysate, small-molecule microarray, COS7 lysate, primary screen (AID 1124).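 Note: lysate comes from COS7 cells expressing LAP1 and is applied at 0.3 µg/mL; score merges spot fluorescence near 667 nm with signal-to-noise over triplicate slides.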 The note with it: probe aLAP1, fluorescence, higher = more signal.
The test system of experiment [8] is Sam68 (KHDRBS1). In words: compounds binding KHDRBS1 protein – biochemical, small-molecule microarray, 635 nm fluorescence, primary screen (AID 1125).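 Note: score merges 667 nm channel intensity with signal to noise over triplicate slides.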 The settings on record: higher = more signal.
Experiment [9] deals with Chordin-like protein 2 (CHRDL2). The experiment in a line: compounds binding chordin-like 2 – biochemical, small-molecule microarray, 635 nm fluorescence, primary screen (AID 1126).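 Note: printed compound slides probed with Chrdl2 protein at 4 µg/mL for 1 h at 4 C; score merges 667 nm emission intensity with signal to noise over three replicate slides.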 The note with it: fluorescence 635 nm, higher = more signal.
In experiment [10] the target is Concanavalin-A (Canavalia ensiformis) (UniProt P02866). The experiment in a line: compounds binding concanavalin A lectin – biochemical, small-molecule microarray, Alexa647 label, 635 nm, artefact control for SMM control protein annotation, primary screen (AID 1127).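 Note: z combines 667 nm emission intensity with signal-to-noise across three replicate slides.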 The settings on record: ConA-A647 binding fluorescence, higher = more signal.

Each structure is given as a SMILES string. Activity calls are given as the source filed them.

Concanavalin-A (Canavalia ensiformis), sequence (P02866 whole entry, looked up): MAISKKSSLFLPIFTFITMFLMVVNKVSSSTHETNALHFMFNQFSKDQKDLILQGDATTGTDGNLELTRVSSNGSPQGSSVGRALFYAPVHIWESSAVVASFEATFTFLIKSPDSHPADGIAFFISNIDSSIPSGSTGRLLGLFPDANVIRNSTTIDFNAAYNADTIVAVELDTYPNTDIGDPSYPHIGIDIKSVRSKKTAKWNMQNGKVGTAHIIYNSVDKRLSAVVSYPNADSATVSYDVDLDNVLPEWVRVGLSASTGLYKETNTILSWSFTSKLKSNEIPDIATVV
Albumin (Bos taurus), sequence (P02769 whole entry, looked up): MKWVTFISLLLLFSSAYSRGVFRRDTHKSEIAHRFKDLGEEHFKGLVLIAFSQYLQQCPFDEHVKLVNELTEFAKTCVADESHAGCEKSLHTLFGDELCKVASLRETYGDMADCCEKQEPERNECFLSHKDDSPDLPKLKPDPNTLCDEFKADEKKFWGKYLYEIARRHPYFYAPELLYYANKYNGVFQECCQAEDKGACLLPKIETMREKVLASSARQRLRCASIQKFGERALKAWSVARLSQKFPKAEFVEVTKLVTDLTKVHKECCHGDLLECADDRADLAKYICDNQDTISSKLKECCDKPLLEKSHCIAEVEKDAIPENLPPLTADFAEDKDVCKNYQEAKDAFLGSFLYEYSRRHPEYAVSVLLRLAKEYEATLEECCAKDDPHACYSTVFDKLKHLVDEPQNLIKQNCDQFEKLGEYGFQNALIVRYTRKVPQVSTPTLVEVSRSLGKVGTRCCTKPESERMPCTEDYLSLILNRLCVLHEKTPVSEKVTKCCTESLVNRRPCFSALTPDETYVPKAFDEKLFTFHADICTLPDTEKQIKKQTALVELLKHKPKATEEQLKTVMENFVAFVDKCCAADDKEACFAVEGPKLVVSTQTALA

As to `O=C/C=C/c1ccc(-c2ccccc2)cc1`, the composite z-score in [1] was -1.04; in experiment [3] it was -0.172; in experiment [4], -0.0843; in experiment [5] it was -0.202; in experiment [6], -0.327; in experiment [7] it was 1.35. For the same compound, the results for the composite z-score in experiment [8], in experiment [9] and in experiment [10] were -0.789, 0.438 and -0.518, respectively. Besides, in [2], the composite Z-score was -0.646 (inactive).

Turning to `COc1ccc(C(=O)Nc2ccc(CN3C(=O)[C@@]4(O[C@@H](CC(=O)N(CCO)Cc5ccccc5)[C@H]([Si](C)(C)c5ccc(OC)cc5)[C@H]4C)c4ccccc43)cc2)cc1`, the composite z-score in [1] is 0.469; in experiment [3], -0.222; in experiment [4], -0.172; in [5], 0.294; in [6] it was 0.678; in experiment [7] it was -0.294. Further, the composite z-score in experiment [8] turned out to be 0.0422; in [9] it was 1.01; in [10], 1.1. The composite Z-score in experiment [2] is 0.226 (inactive).

As for `CCN1C(=O)C2CC(=O)C3C(CN(S(=O)(=O)c4ccc(C)cc4)C3c3ccc(C)cc3)C2C1=O` (stereo not given), the composite z-score in [1] is 0.449; in experiment [3], 0.0282; in experiment [4] it was -0.108; in experiment [5], 0.75; in experiment [6], 2.05; in [7], 1.11. For the same compound, the composite z-score in experiment [8] is 0.768; in experiment [9] it was -0.99; in experiment [10], 0.99. In addition, the composite Z-score in experiment [2] was 0.37 (inactive).

In the case of `O=C(O)C1=CC[C@H]2C(=O)N(c3ccccc3)C(=O)[C@@H]12`, the composite z-score in experiment [1] was 0.342; in [3] it was 0.21; in [4] it was -0.0216; in experiment [5], 0.425; in experiment [6] it was 1.33; in experiment [7], 0.453. Besides, the composite z-score in [8] was 1.31; in [9] it was -0.0125; in experiment [10], 1.02. The composite Z-score in [2] is 0.277 (inactive).

As for `COC(=O)[C@]1(Cc2ccccc2N=[N+]=[N-])N=C(c2ccc(OCCCO)cc2)O[C@@H]1c1ccccc1CN=[N+]=[N-]`, the composite z-score in [1] is -0.836; in [3] it was 0.169; in [4] it was -0.0439; in experiment [5] it was 0.483; in [6], 1.36; in experiment [7] it was -0.0388. Also, the results for the composite z-score in [8], in [9] and in experiment [10] were 1.27, 0.232 and 0.844, respectively. Moreover, in experiment [2], the composite Z-score is 0.636 (inactive).

For `CC(C)c1ccc(NN2C(C(O)C(C)c3ccccc3)C=CC3C(=O)N(c4ccccc4)C(=O)C32)cc1` (stereo not given), the composite z-score in experiment [1] came to 1.03; in [3], 0.578; in experiment [4], 0.589; in experiment [5], 0.749; in [6], 3.34; in experiment [7], 0.952. Further, the composite z-score came out at 1.28 in experiment [8], 0.306 in experiment [9] and 1.17 in experiment [10]. Moreover, the composite Z-score in experiment [2] is 0.304 (inactive).

Turning to `C=C(COC)/C(=C/C[C@@H](OC(=O)c1ccncc1)c1ccccc1OCCO)c1cnc2ccccc2c1`, the composite z-score in experiment [1] was 0.57; in [3], 0.265; in experiment [4], -0.0762; in [5], 0.962; in experiment [6], 0.562; in [7] it was 0.475. The composite z-score in experiment [8] was 1.3; in [9] it was 1.38; in [10] it was 1.22. Also, the composite Z-score in experiment [2] is 0.341 (inactive).

Regarding `COc1cc2c(cc1OC)CN(C(=O)[C@@H]1[C@H]3C(=O)O[C@H](c4ccccc4)[C@H](c4ccccc4)N3[C@H](c3ccc(O)cc3)[C@@]13C(=O)Nc1ccc(C#CC4=CCCCC4)cc13)CC2`, the composite z-score is 0.833 in experiment [1]; 0.0522 in experiment [3]; -0.0142 in [4]; 0.5 in experiment [5]; 1.49 in experiment [6]; 0.453 in [7]. Further, the composite z-score in experiment [8] was determined as 1.3; in experiment [9], 0.153; in [10], 1.1. Also, the composite Z-score in [2] was -0.0662 (inactive).

For `C=CCNC(=O)[C@H]1[C@@H]2C(=O)O[C@@H](c3ccccc3)[C@@H](c3ccccc3)N2[C@@H](c2ccc(OCCO)cc2)[C@]12C(=O)Nc1ccc(C#Cc3ccc(OC)cc3)cc12`, the composite z-score stood at 0.404 in experiment [1]; 0.146 in [3]; 0.0805 in [4]; 0.386 in experiment [5]; 2.34 in [6]; 0.315 in experiment [7]. The composite z-score in experiment [8] turned out to be 1.3; in experiment [9] it was 0.581; in experiment [10] it was 1.18. Besides, in experiment [2], the composite Z-score is 0.637 (inactive).

With `[N-]=[N+]=NCc1ccccc1C[C@@]1(C(N)=O)N=C(c2ccc(OCCCO)cc2)O[C@@H]1c1ccccc1N=[N+]=[N-]`, the composite z-score in [1] amounted to 0.873; in [3], 0.0065; in experiment [4], 0.0368; in experiment [5], 0.63; in experiment [6], 2.8; in [7], 0.197. Further, the composite z-score in [8] was 0.816; in experiment [9], 0.0247; in experiment [10] it was 1.12. The composite Z-score in experiment [2] was -0.254 (inactive).

Turning to `CCOC(=O)C[C@H]1[C@H](OC(=O)Cc2ccc3c(c2)OCO3)[C@@H](NC(=O)CC(C)C)c2cc(OCCCO)ccc2N1C(=O)c1ccc2ccccc2n1`, the composite z-score was 0.808 in [1]; 0.121 in experiment [3]; -0.162 in [4]; -0.107 in experiment [5]; 0.26 in experiment [6]; -0.0904 in experiment [7]. The composite z-score is 0.797 in [8], 0.386 in experiment [9] and 0.369 in [10]. Besides, in [2], the composite Z-score was 0.0066 (inactive).

On to `COC(=O)[C@H]1N=C(c2ccc(OCCCO)cc2)O[C@H]1c1ccccc1N=[N+]=[N-]`, for which the composite z-score was determined as 0.177 in experiment [1]; 0.156 in experiment [3]; 0.273 in experiment [4]; 0.574 in experiment [5]; 2.51 in [6]; 0.285 in experiment [7]. Besides, the composite z-score was found to be 0.342 in experiment [8], 0.158 in [9] and 0.656 in experiment [10]. Further, the composite Z-score in experiment [2] was 0.408 (inactive).

As to `CC(C)(C)OC(=O)CC[C@@]1(C(=O)N2CCOCC2)N=C(c2ccc(OCCCO)cc2)O[C@@H]1c1ccccc1CN=[N+]=[N-]`, the composite z-score in [1] came to 0.966; in [3] it was 0.144; in experiment [4], 0.23; in experiment [5], 0.829; in [6] it was 3.77; in [7], 0.86. The composite z-score in [8] was 1.29; in experiment [9] it was -0.406; in [10], 1.09. For the same compound, the composite Z-score in experiment [2] is 1.31 (inactive).

For `COCCCNC(=O)[C@@]1(CCC(=O)OC(C)(C)C)N=C(c2ccc(OCCCO)cc2)O[C@H]1c1ccccc1`, the composite z-score in experiment [1] was 0.838; in experiment [3] it was 0.141; in experiment [4], -0.0237; in experiment [5] it was 0.696; in experiment [6], 2.94; in [7], 0.584. Further, the composite z-score in [8] was 0.748; in [9], -0.864; in experiment [10], 0.525. In addition, the composite Z-score in experiment [2] was 0.0999 (inactive).

As to `COCCOC(=O)N1C(=O)[C@@]2(c3cc(C#CC4=CCCCC4)ccc31)[C@H](C(=O)N1CCCCCCC1)[C@H]1C(=O)O[C@H](c3ccccc3)[C@H](c3ccccc3)N1[C@@H]2c1ccccc1OCCO`, the composite z-score stood at 0.321 in experiment [1]; 0.733 in experiment [3]; 0.0596 in experiment [4]; 0.522 in experiment [5]; 1.58 in [6]; 1.2 in [7]. Besides, the composite z-score was 1.3 in experiment [8], 0.6 in [9] and 1.11 in experiment [10]. For the same compound, the composite Z-score in [2] was 0.496 (inactive).

In the case of `COc1cccc(C)c1NC(=O)O[C@H]1[C@H](OC(=O)Nc2ccc3c(c2)OCO3)[C@H](OC(=O)Nc2ccc3c(c2)OCO3)[C@@H](OC)O[C@@H]1CO`, the composite z-score in experiment [1] was 0.428; in [3], 0.473; in experiment [4] it was -0.101; in experiment [5], 0.3; in experiment [6] it was 1.43; in [7], 0.405. The composite z-score in experiment [8] was 1.3; in [9], 0.0955; in experiment [10], 1.17. Moreover, in [2], the composite Z-score was 0.645 (inactive).

(Values after PubChem BioAssay.)
